From ChEMBL document CHEMBL1157539, “Thousands of chemical starting points for antimalarial lead identification” (Nature, 2010) come the findings set out here.

Format in all cases: functional
Assay [1] concerns Plasmodium falciparum. As to the kind of experiment: GSK_TCMDC: Inhibition of Plasmodium falciparum 3D7 in whole red blood cells, using parasite LDH activity as an index of growth. Test compounds present at 2uM.
Assay [2] relates to Plasmodium falciparum. As to the kind of experiment: GSK_TCMDC: Inhibition of Plasmodium falciparum Dd2 in whole red blood cells, using parasite LDH activity as an index of growth. Test compounds present at 2uM.
The subject of another assay is HepG2. Nature of the assay: GSK_TCMDC: Percent inhibition of human HepG2 cell line. Test compounds present at 10uM.

By Inhibition is commonly meant the share of the control response that was lost under treatment. A higher Inhibition goes with a strong effect. With `CS(=O)(=O)O.O=[N+]([O-])c1ccc(CNCCCCCCNCc2ccc([N+](=O)[O-])c3ccccc23)c2ccccc12`, the Inhibition in the assay with Plasmodium falciparum [1] is given as 100%; in the assay with Plasmodium falciparum [2] it was 98%; in the assay on HepG2 it was 88%.
The corresponding values for `O=C(Nc1ccccc1)N1CCC(CN2CCOC(c3ccccc3)(c3ccccc3)C2)CC1` are 96%, 98% and 10%.
As for `CC(C)(C)c1ccc(O)c(CNC2CCCCC2)c1.Cl`, the Inhibition turned out to be 100% in the assay with Plasmodium falciparum [1], 98% with Plasmodium falciparum [2] and 5% with HepG2.
The corresponding values for `COc1ccc(CC2(c3ccc(F)cc3)N=C(N)N(CCCc3ccccc3)C2=O)cc1.O=C(O)C(F)(F)F` (configuration not stated) are 99%, 97% and 38%.
The matching figures for `CC(=O)Nc1ccc2[nH]cc(C3CCN(CC4CCC(NC(=O)/C=C/c5ccccc5Cl)CC4)CC3)c2n1` (configuration not stated): 100%, 79% and 16%.
The corresponding values for `CO/C(=C\C=C\c1cc2cc(Cl)c(Cl)cc2[nH]1)C(=O)NCCCNCCN(C)c1ccccc1` are 100%, 55% and 33%.
For `Cc1cccc2nc(-c3ccc(-c4ccc(NC(=O)Nc5ccc(Cl)c(Cl)c5)cc4)cc3)[nH]c12`, the Inhibition was 100% with Plasmodium falciparum [1], 100% with Plasmodium falciparum [2] and 37% in the assay with HepG2.
In the case of `CCCCCCCN1CC[C@@H](CCCc2ccnc3ccc(OC)cc23)[C@@H](CNC)C1.O=C(O)C(=O)O`, the figures for the Inhibition with Plasmodium falciparum [1], in the assay with Plasmodium falciparum [2] and with HepG2 were 100%, 95% and 25%, respectively.
The corresponding values for `CN1CCN(c2ccnc3ccc(NC(=O)Nc4cccc5ccccc45)cc23)CC1` are 100%, 96% and 0%.
The matching figures for `CC(C)c1cc(Oc2c(I)cc(CCNC(=N)N)cc2I)ccc1O.Cl`: 98%, 54% and 19%.
The corresponding values for `O=C(/C=C/c1cccc2ccccc12)NCCCCCN1CCC(c2c[nH]c3ccccc23)CC1` are 92%, 6% and 55%.
Take `CCc1c[nH]c2c(N3CCCC3=O)cc(C(=O)N[C@@H](Cc3ccccc3)[C@H](O)CNC3CCCCC3)cc12.O=CO`: the Inhibition turned out to be 100% with Plasmodium falciparum [1], 98% in the assay on Plasmodium falciparum [2] and 12% with HepG2.
In the case of `Cl.Oc1cccc(Nc2ccnc3cc(-c4ccncc4)ccc23)c1`, the Inhibition is 100% with Plasmodium falciparum [1], 99% in the assay on Plasmodium falciparum [2] and 8% with HepG2.
As to `CN1CCC(c2nc(N)no2)C1.O=C(O)C(=O)O` (configuration not stated), the Inhibition with Plasmodium falciparum [1] came to 95%; in the assay on Plasmodium falciparum [2], 2%; in the assay on HepG2 it was 15%.
The corresponding values for `OC(CN1c2ccccc2Sc2ccccc21)CN(C1CCCCC1)C1CCCCC1` (configuration not stated) are 99%, 96% and 46%.
As for `COC(=O)/C=C/c1ccc(CCC(C)NCC(O)c2cccc(Cl)c2)cc1` (configuration not stated), the Inhibition was 94% in the assay with Plasmodium falciparum [1], 77% in the assay on Plasmodium falciparum [2] and 5% in the assay with HepG2.
On to `CCCN(Cc1ccc(OCC)cc1)Cc1cc(=O)c2cc(Cl)ccc2[nH]1`, for which the results for the Inhibition in the assay with Plasmodium falciparum [1], with Plasmodium falciparum [2] and in the assay on HepG2 were 82%, 82% and 47%, respectively.
As for `CC[C@H](C)[C@H](NC(=O)[C@H](CC1CCCCC1)[C@H](CC)N(O)C=O)C(=O)Nc1ccccn1`, the Inhibition with Plasmodium falciparum [1] came out at 96%; in the assay with Plasmodium falciparum [2], 95%; with HepG2, 14%.
The matching figures for `O=C(NC1CCCCN(Cc2ccc3c(c2)OCCO3)C1)c1cc(-c2ccccc2F)cs1.O=C(O)C(F)(F)F` (configuration not stated): 92%, 19% and 8%.
The corresponding values for `COCCNCc1cccc(-c2ccc(CNC3CCN(Cc4ccccc4)CC3)cc2)c1.O=C(O)C(F)(F)F` are 100%, 97% and 34%.
As for `N#CCCN1CCN(Cc2ccc(-c3cccc(-c4nc5cc(F)ccc5[nH]4)c3)cc2)CC1.O=C(O)C(F)(F)F`, the Inhibition with Plasmodium falciparum [1] is 91%; in the assay on Plasmodium falciparum [2], 17%; in the assay on HepG2, 16%.
The corresponding values for `CC(NC(=O)c1ccc(O)c(-c2ccc(Cl)c(Cl)c2)c1)C(=O)NCCN1CCCC1` (configuration not stated) are 99%, 9% and 0%.
On to `CC1(C)C(N(O)C(=O)Nc2ccc(Cl)c(Cl)c2)N(c2ccc(Cl)c(Cl)c2)C(=O)N1CCc1ccccc1` (configuration not stated), for which the Inhibition with Plasmodium falciparum [1] is 91%; in the assay on Plasmodium falciparum [2] it was 93%; in the assay with HepG2 it was 10%.
The matching figures for `CN(CCCNCc1ccc2ccccc2c1)CCCNCc1ccc2ccccc2c1.Cl`: 100%, 79% and 100%.
The matching figures for `CC(=O)c1ccccc1C(=O)N1CCOc2ccc(C(O)C(c3ccccc3)c3ccccc3)cc2C1` (configuration not stated): 96%, 98% and 10%.
The corresponding values for `COc1cc2nc(SCC(C)C)n(CCCn3ccnc3)c(=N)c2cc1OC` are 99%, 78% and 15%.
With `CC(C)Nc1nc(NCCc2c[nH]cn2)nc(Nc2ccc(Oc3ccccc3)cc2)n1`, the Inhibition with Plasmodium falciparum [1] came out at 95%; with Plasmodium falciparum [2], 9%; in the assay on HepG2 it was 0%.
On to `CCNc1cc(C(=O)N[C@@H](Cc2ccccc2)[C@H](O)CN[C@@H](C)c2cccc(OC)c2)cc(N2CCCC2=O)c1.O=CO`, for which the figures for the Inhibition with Plasmodium falciparum [1], with Plasmodium falciparum [2] and in the assay with HepG2 were 95%, 65% and 5%, respectively.
Regarding `CN(C)c1ccc2c(c1)Sc1cc(N(C)C)ccc1N2C(=O)CCCC(=O)[O-].[Na+]`, the Inhibition in the assay on Plasmodium falciparum [1] is on record as 96%; in the assay on Plasmodium falciparum [2] it was 81%; with HepG2 it was 0%.
